Unmarked numbers belong to inactive results. Results filed as inconclusive are left out. The source made the active and inactive calls. Unless noted, the call rests on the fitted dose curve; in most records, active means well fitted curve in the direction sought with a large enough effect in the repeat runs; inconclusive means weak or mixed curves; inactive means no such curve, though single readings can be large; an effect the other way counts as inactive or inconclusive.

The source of these data is PubChem BioAssay (Tox21).

Assay [1] can be described thus: qHTS assay for small molecule agonists of the p53 signaling pathway (AID 651631; calls by dose curve; further: nearly all actives have a fitted effect of over 15% in size; further: potency means the concentration at half of the fitted maximal effect). In outline:
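HCT-116 cells carrying a beta-lactamase reporter under p53 response elements were dosed with compound for 16 h at 37 °C. LiveBLAzer B/G FRET substrate was then added for 2 h at room temperature, and fluorescence intensity was read to detect pathway agonism.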

Assay [2] can be described thus: qHTS assay for small molecules that induce genotoxicity in human embryonic kidney cells expressing luciferase-tagged ATAD5 (AID 651632). Further: nearly all actives have a fitted effect of over 15% in size. In outline: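 Genotoxicity read-out via ATAD5-luciferase: HEK293T cells, 16 hr compound incubation at 37C, Amplite detection.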
(In general: qHTS replaces the single test concentration by a dilution series.)

Assay [3] in a line: qHTS assay for small molecule agonists of the p53 signaling pathway - cell viability (AID 651633; calls by dose curve;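 further: p53RE-bla HCT reporter cells with a stable beta-lactamase p53 reporter; series mostly up to about 83 µM; nearly all actives have a fitted effect of over 30% in size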). In outline:
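p53RE-bla cells, seeded at 4,000 per well and rested 5 h at 37 C/5% CO2, received compounds in DMSO for 16 h at 37 C. CellTiter-Glo was then added, and luminescence was read after 30 min at room temperature to gauge cytotoxicity.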

The nature of assay [4]: qHTS assay for small molecules that induce genotoxicity in human embryonic kidney cells expressing luciferase-tagged ATAD5 - cell viability (AID 651634; calls by dose curve; further: nearly all actives have a fitted effect of over 25% in size). In outline: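 Live-cell protease activity (CellTiter-Fluor, fluorescence) indicates viability. HEK293T cells with luciferase-tagged ATAD5; 15.5 hr compound treatment at 37C.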
The nature of assay [5]: qHTS assay to test for compound auto fluorescence at 590 nm (red) in HepG2 cells (AID 720674). In outline: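 Intrinsic compound fluorescence in the red window (Ex/Em 540/590 nm) is measured in attached HepG2 cells exposed for 1 hr, DMSO vehicle as baseline, benchmarked to Rose Bengal sodium.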
Assay [6] can be described thus: qHTS assay to test for compound auto fluorescence at 535 nm (green) in HepG2 cells (AID 720675).
A short description of assay [7]: qHTS assay to test for compound auto fluorescence at 460 nm (blue) in HEK293 cells (AID 720678). In outline: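 After cell attachment (4-5 hr, 37C), compounds were pinned onto HEK293 monolayers in 10% dialyzed FBS medium. The blue channel (405/460 nm) was read following overnight culture. Equivalency was calculated against triamterene.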
A short description of assay [8]: qHTS assay to test for compound auto fluorescence at 590 nm (red) in HEK293 cells (AID 720679). In outline: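 Plates of HEK293 cells (10% dialyzed FBS) are treated with 23 nL compound or DMSO vehicle after a 4-5 hr attachment period, incubated overnight at 37C, and read for red fluorescence at 540/590nm.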
Assay [9] in a line: qHTS assay to test for compound auto fluorescence at 535 nm (green) in HEK293 cells (AID 720680).
Assay [10] is described as follows: qHTS assay to test for compound auto fluorescence at 460 nm (blue) in HEK293 cell free culture (AID 720681). In outline:
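Test compounds were pinned into cell-free culture medium (DMEM with 10% FBS) and fluorescence was read directly at Ex/Em 405/460 nm. Signals were expressed as fluorescence equivalents of triamterene, with DMSO vehicle as control.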

Assay [11] in a line: qHTS assay to test for compound auto fluorescence at 535 nm (green) in HEK293 cell free culture (AID 720682). In outline: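 Green-label autofluorescence (485 nm excitation, 535 nm emission) measured on compound added to cell-free culture medium (DMEM, 10% FBS). Output is expressed relative to fluorescein.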
Assay [12] is described as follows: qHTS assay to test for compound auto fluorescence at 590 nm (red) in HEK293 cell free culture (AID 720683). In outline: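 Tox21 10K library compounds were pinned into cell-free DMEM with 10% FBS and fluorescence was read at excitation 540 nm. Activity is expressed as Rose Bengal sodium equivalency.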
Assay [13] in a line: qHTS assay to test for compound auto fluorescence at 590 nm (red) in HepG2 cell free culture (AID 720684). In outline: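 Measured in medium alone (MEM containing 10% FBS) following pintool addition of compound; emission at 590 nm with 540 nm excitation, referenced to Rose Bengal sodium.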
Assay [14] can be described thus: qHTS assay to test for compound auto fluorescence at 460 nm (blue) in HepG2 cell free culture (AID 720685). In outline: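 Compound (23 nL) or DMSO pinned into cell-free MEM with 10% FBS; blue fluorescence read at 405/460 nm excitation/emission, expressed as auto-fluorescence equivalency to triamterene.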
A short description of assay [15]: qHTS assay to test for compound auto fluorescence at 535 nm (green) in HepG2 cell free culture (AID 720686).
Assay [16] can be described thus: qHTS assay to test for compound auto fluorescence at 460 nm (blue) in HepG2 cells (AID 720687). In outline:
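Cells (2,000/well in MEM with 10% FBS) attached overnight at 37 C, then were exposed to compound or DMSO for 1 hr at 37 C, 5% CO2. Fluorescence read at Ex/Em 405/460 nm, expressed as triamterene-equivalent signal.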

Assay [17] has as its target Glucocorticoid receptor (Homo sapiens) (UniProt P04150). Description: qHTS assay to identify small molecule agonists of the glucocorticoid receptor (GR) signaling pathway (AID 720691; active means well fitted activation curve with a large enough effect in the signal ratio in the repeat runs, not every such curve was filed as active; the % refers to the signal ratio). In outline:
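Beta-lactamase reporter activity, read as fluorescence intensity, was measured in GR-bla HeLa cells exposed to compounds for 18 h at 37 C and then loaded with LiveBLAzer B/G FRET substrate for 2 h at room temperature.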

Assay [18] can be described thus: qHTS assay for small molecule disruptors of the mitochondrial membrane potential (AID 720635). Further: potency means the concentration at half of the fitted maximal effect. In outline: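 HepG2 cells (2,000/well) attached overnight at 37C, then took compound for 1 hr at 37C, 5% CO2. Mito-MPS dye was added for 30 min; fluorescence was read at 490/535 nm (monomers) and 540/590 nm (aggregates).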
Assay [19] is described as follows: qHTS assay for small molecule disruptors of the mitochondrial membrane potential - cell viability (AID 720634; calls by dose curve;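 further: human HepG2 liver cancer cells; series mostly up to about 83 µM; nearly all actives have a fitted effect of over 20% in size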). In outline: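 Human hepatoma HepG2 cells were treated for 1 hr with test chemicals, then given m-MPI dye and CellTiter-Glo. Cell viability reflects luminescence proportional to cellular ATP.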
On the % scale 0 is the no-effect control and ±100 the full control effect.

Sequence of Glucocorticoid receptor (Homo sapiens) (P04150 whole entry, looked up): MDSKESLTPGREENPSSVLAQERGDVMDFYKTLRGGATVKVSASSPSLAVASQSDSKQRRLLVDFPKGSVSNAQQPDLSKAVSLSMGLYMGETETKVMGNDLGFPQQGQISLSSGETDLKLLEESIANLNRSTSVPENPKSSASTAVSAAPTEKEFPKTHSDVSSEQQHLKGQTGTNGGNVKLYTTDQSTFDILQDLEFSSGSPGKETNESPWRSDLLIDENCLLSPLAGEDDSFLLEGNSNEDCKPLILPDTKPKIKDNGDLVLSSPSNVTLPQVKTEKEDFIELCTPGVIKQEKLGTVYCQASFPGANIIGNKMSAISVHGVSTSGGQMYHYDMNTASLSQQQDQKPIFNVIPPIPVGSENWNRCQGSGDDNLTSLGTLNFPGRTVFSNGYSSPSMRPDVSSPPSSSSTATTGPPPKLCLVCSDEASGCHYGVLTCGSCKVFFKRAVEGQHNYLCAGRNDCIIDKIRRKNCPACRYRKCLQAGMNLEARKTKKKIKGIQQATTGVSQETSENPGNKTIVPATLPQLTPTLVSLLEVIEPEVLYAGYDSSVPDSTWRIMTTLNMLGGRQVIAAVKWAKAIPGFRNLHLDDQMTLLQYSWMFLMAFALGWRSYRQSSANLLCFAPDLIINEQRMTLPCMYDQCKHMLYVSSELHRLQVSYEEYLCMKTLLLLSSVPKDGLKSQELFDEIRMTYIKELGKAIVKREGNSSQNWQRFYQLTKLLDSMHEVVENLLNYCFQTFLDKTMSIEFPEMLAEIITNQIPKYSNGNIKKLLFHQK

Consider `C=CC(=O)OCC(C)C`, for which the Potency result in assay [1], in assay [2], in assay [3] and in assay [4] was “inactive” in each case. The result in [5], in [6], in [7], in assay [8], in [9] and in assay [10] was inactive. Moreover, the molecule was classed as inactive in [11], in assay [12], in [13], in assay [14], in assay [15] and in [16]. In addition, the molecule was classed as inactive in assay [17].

For `Cc1ccc(-c2c(Cl)nc(C#N)n2S(=O)(=O)N(C)C)cc1`, the Potency in assay [1] was 15.3 µM (active); in [18], 1.09 µM (active). Besides, the Potency entry in [2] and in assay [4] was “inactive” throughout. The molecule was classed as inactive in assay [5], in assay [6], in assay [7], in assay [8], in [9] and in [10]. The molecule was called inactive in assay [11], in assay [12], in assay [13], in assay [14], in assay [15] and in assay [16]. Besides, in assay [17], the molecule was called inactive.

With `CO[C@@H]1[C@H](OC(=O)NC(=O)CCl)CC[C@]2(CO2)[C@H]1[C@@]1(C)O[C@@H]1CC=C(C)C`, the Potency in assay [1] was 18.8 µM (active). Also, the Potency result in assay [3] and in assay [19] was “inactive” each time. The fluorescence, relative to Rose Bengal in assay [5] was -0.229% [at 18.6 µM]. Also, the fluorescence, % of fluorescein control in assay [6] is -0.0271% [at 18.6 µM]; in assay [15], -0.0091% [at 18.6 µM]. The fluorescence, % of triamterene in [7] was 0.0741% [at 18.6 µM]. Further, the fluorescence, % of fluorescent control in assay [8] is 0.143% [at 18.6 µM]; in [10] it was -0.0636% [at 18.6 µM]; in assay [12], -0.369% [at 18.6 µM]; in assay [14], -0.133% [at 18.6 µM]; in [16], 0.154% [at 18.6 µM]. The fluorescence, % of fluorescein in [9] is -0.127% [at 18.6 µM]. Moreover, the activity change in [11] was 0.201% [at 18.6 µM]. The fluorescence, % of Rose Bengal in assay [13] was -0.153% [at 18.6 µM]. Moreover, the molecule was classed as inactive in assay [17].

As to `CN(C)c1ccc(N(C)C)cc1`, the Potency entry in assay [1], in assay [2], in assay [3], in assay [4] and in assay [18] was “inactive” each time. Moreover, the outcome in assay [5], in assay [6], in assay [7], in assay [8], in assay [9] and in assay [10] was inactive. For the same molecule, the outcome in assay [11], in assay [12], in [13], in [14], in [15] and in assay [16] was inactive. Moreover, in assay [17], the call was inactive.

As to `Cc1ccc(N)cc1C`, the Potency result in [1], in assay [2], in assay [3], in assay [4] and in [19] was “inactive” in each case. Further, the call in assay [5], in [6], in assay [8], in [9], in assay [10] and in [11] was inactive. For the same molecule, the molecule was called inactive in assay [12], in assay [13], in [14], in [15] and in assay [16].

As for `COc1ccc(-c2ccccc2)cc1NNC(=O)OC(C)C`, the Potency entry in [1], in assay [2], in [3] and in assay [19] was “inactive” each time. The result in assay [5], in [6], in assay [7], in assay [8], in [9] and in assay [10] was inactive. The result in assay [11], in assay [12], in [13], in [14], in assay [15] and in [16] was inactive.

For the molecule `CCCN(CCCl)c1c([N+](=O)[O-])cc(C(F)(F)F)cc1[N+](=O)[O-]`, the Potency entry in assay [1], in [2], in assay [3] and in [4] was “inactive” in each case. Further, the molecule was classed as inactive in assay [5], in [6], in assay [7], in assay [8], in assay [9] and in [10]. The molecule was classed as inactive in [11], in [12], in [13], in assay [14], in assay [15] and in [16]. Moreover, in assay [17], the molecule was called inactive.
